Compounds without any hit were thinned out: in the full panel of roughly 83,000, 20% have a hit.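 96-well plates, one dose, 48 hours. Percent growth reported; active if below 10.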 Calls of active or inactive are those of the source.
Legend:
Assay in all cases: NCI-60 one-dose screen, 48 h (100 = growth as untreated, 0 = no growth, -100 = all killed)
Conditions in all cases: 10 µM unless noted
[1] = system: NCI-H23 lung
[2] = system: NCI-H226 lung
[3] = system: NCI-H322M lung
[4] = system: HOP-62 NSCLC
[5] = system: NCI-H460 lung
[6] = system: HOP-92 NSCLC
[7] = system: NCI-H522 lung
[8] = system: A549/ATCC NSCLC
[9] = system: 786-0 renal
[10] = system: COLO 205 colon

Measured: growth

Cn1cc(-c2ccc3occ(-c4cccc(-c5ccncc5)c4)c3n2)cn1
inactive: [1] 19.5% | [2] 33.6% | [3] 34.3% | [4] 13.9% | [5] 13.5% | [6] 50.6% | [8] 17.7% | [9] 17.7% | [10] 14.7%
active: [7] -18.5%

O=c1cc(-c2nccc3c2[nH]c2ccccc23)c2cc(Cl)ccc2o1
inactive: [1] 60.7% | [2] 49.5% | [3] 81.6% | [4] 32.7% | [5] 21.5% | [6] 26.1% | [7] 14.4% | [8] 42.3% | [9] 27.9% | [10] 68.7%

CC1=C([Se]CC(OC(=O)[C@@H](CO)NC(=O)OC(C)(C)C)C(=O)NCCCCCC(=O)OCc2ccccc2)C(=O)c2ccccc2C1=O (some centres not stated)
inactive: [10] 10.2%
active: [1] -77.8% | [2] -85.4% | [3] -74% | [4] -100% | [5] -4.97% | [6] -75.3% | [7] -94.6% | [9] -97.3%

Cc1cc2nc(C(Cl)Cl)nc(-c3ccccc3)n2n1
inactive: [1] 33.6% | [2] 90.7% | [3] 10.9% | [4] 31.9% | [6] 72.9% | [7] 72.4% | [9] 92.4%
active: [5] -50% | [8] 4.73% | [10] 1.99%

O=c1ccc2c(ccc3ncccc32)o1
inactive: [1] 106% | [2] 104% | [3] 101% | [4] 109% | [5] 113% | [6] 112% | [7] 96% | [9] 110% | [10] 107%

N#CSCc1cc(Cl)c(CSC#N)cc1Cl
inactive: [1] 72.8% | [2] 73.3% | [3] 112% | [4] 113% | [5] 74.6% | [6] 11.8% | [7] 22.5% | [9] 71.4% | [10] 61.6%

Cc1ccc(S(=O)(=O)c2nc(-c3ccccc3)oc2S(C)=O)cc1 (configuration not stated)
active: [6] -51.8% | [7] -74.5% | [9] -64.5% | [10] -79.3%
inactive: [1] 63.6% | [2] 62.6% | [3] 79.9% | [4] 78.5% | [5] 73.1%

COc1cc2cc(Oc3ccc(NC(=O)Nc4ccc(Cl)c(Cl)c4)cc3)c(C)nc2cc1OCCN1CCCCC1
inactive: [1] 107% | [2] 77.7% | [3] 104% | [4] 107% | [5] 102% | [6] 75.1% | [7] 102% | [10] 112%
active: [9] -70%

c1ccc(Cn2cc3c(c2)-c2nc(Nc4ccccc4)ncc2CC3)cc1
inactive: [1] 71.7% [100 µM] | [2] 87.1% [100 µM] | [3] 78.2% [100 µM] | [4] 85.8% [100 µM] | [5] 82.7% [100 µM] | [6] 50.4% [100 µM] | [7] 80% [100 µM] | [8] 81.9% [100 µM] | [9] 97.3% [100 µM] | [10] 106% [100 µM]

CNC(=O)c1cc(Oc2ccc3nc(NC(=O)Nc4ccc(F)cc4F)sc3c2)ccn1
active: [6] -13.7%
inactive: [1] 47% | [2] 52.8% | [3] 62.2% | [4] 60.7% | [5] 63% | [7] 68.7% | [9] 64% | [10] 87.1%

COc1ccc(-c2ccc(-c3ccc(C(=N)N)o3)o2)cc1
inactive: [1] 35.6% | [2] 78.2% | [3] 56.1% | [4] 46.4% | [6] 27% | [9] 21.9%
active: [5] 0.541% | [7] 1.71% | [10] -45.8%

Cc1c(-c2cnc3ccc(Cl)cc3c2C(=O)O)nnn1-c1ccc(Cl)cc1
inactive: [1] 103% | [2] 102% | [3] 93.6% | [4] 89.4% | [5] 107% | [6] 88.7% | [7] 89.1% | [9] 62.7% | [10] 93.8%

Cc1c(C(=O)C(SC(=S)N2CCOCC2)SC(=S)N2CCOCC2)nnn1-c1ccc([N+](=O)[O-])cc1
inactive: [1] 108% | [2] 89.4% | [3] 98.7% | [4] 94.5% | [5] 98.8% | [6] 92.9% | [7] 80.3% | [9] 98.6% | [10] 86.5%

COc1cc(NC(=O)c2cncnc2Nc2ccc3c(ccn3Cc3cccc(F)c3)c2)cc(OC)c1
inactive: [1] 79.1% | [2] 80.3% | [3] 84.1% | [4] 52.7% | [5] 45.9% | [6] 83.4% | [7] 44.3% | [9] 81.1% | [10] 61.3%

COc1ccc2c(O)cc3c(c2c1)[C@H](CCl)CN3C(=O)c1cc2cc(NC(=O)CCN3CCOCC3)ccc2[se]1
inactive: [6] 94.8%
active: [1] -50.7% | [2] -12.5% | [3] -87.8% | [4] -79.7% | [5] -7.37% | [7] -82.5% | [9] -59.8% | [10] -78.2%

COC(=O)[C@@H](Cc1c[nH]c2ccccc12)NC[C@@H](O)CN1C(=O)/C(=C\c2cc(OC)c(OC)c(OC)c2)c2ccccc21
inactive: [1] 76.6% | [2] 58.5% | [3] 84.8% | [4] 64.8% | [5] 68.2% | [6] 68% | [7] 67.4% | [9] 77.6% | [10] 73.8%

Nc1n[nH]c2cccc(C#Cc3cccc(C(=O)Nc4ccc(Cl)c(C(F)(F)F)c4)c3)c12
inactive: [1] 59.1% | [2] 36% | [3] 77% | [4] 67.5% | [5] 64.3% | [6] 20.1% | [7] 30.9% | [9] 76.6% | [10] 29.3%

CCOC(=O)c1cc(C(=O)c2cc(OC)cc(OC)c2)n2ncccc12
active: [10] -13.2%
inactive: [1] 45.8% | [2] 57.5% | [3] 72.5% | [4] 30.7% | [5] 14.7% | [6] 47.1% | [7] 25.4% | [9] 34.2%

C=C(CNCCc1ccc(O)cc1)[C@@H]1CC[C@]2(CO)CC[C@]3(C)[C@H](CC[C@@H]4[C@@]5(C)CCC(N)C(C)(C)[C@@H]5CC[C@]43C)[C@@H]12 (some centres not stated)
active: [1] -66.5% | [3] -53.7% | [4] -74.7% | [5] -86.7% | [6] -78.8% | [7] -64.8% | [9] -87.3% | [10] -72.2%
inactive: [2] 87.6%

Cc1ccc(C(F)(F)F)cc1N1CCN(C(=O)[C@H]2C[C@H]2c2ccc(C(F)(F)F)nc2)CC1
inactive: [1] 95.5% | [2] 84.3% | [3] 99.1% | [4] 97.7% | [5] 106% | [6] 60.5% | [7] 72% | [9] 93% | [10] 91.6%

O=C(Nc1cccc(Cn2c(=O)[nH]c3ccc(Oc4ncccn4)cc3c2=O)c1)c1cccc(Cl)c1
inactive: [1] 48.6% | [2] 68.6% | [3] 75.5% | [4] 79.3% | [5] 57.7% | [6] 75.4% | [7] 61.5% | [9] 65.8% | [10] 71.9%

CC(C)(C)n1cc(-c2ccnc(NCCNS(=O)(=O)c3ccc(Br)cc3)c2)c(-c2cccc(O)c2)n1
inactive: [1] 35.2% | [2] 45.4% | [3] 62.7% | [4] 61.1% | [6] 18.5% | [7] 16.7% | [9] 21.2%
active: [5] 1.07% | [10] -74.9%

— PubChem BioAssay (NCI)
